Assay outcomes from PubChem.
Sampled rows, rich in hits. Any-hit rate of the full collection: about 3.9%.
BoNT A protease: BoNT A light chain protease inhibition; 360,000 compounds, 0.17% hits; AID 588499; inhibition, % at 10 µM; multiplex microsphere protease substrate cleavage, flow cytometry; further: plate controls were buffer without enzyme for full effect and enzyme alone for no effect
BoNT-F LC inh: inhibitors of Botulinum neurotoxin F light chain protease; inhibition, % at 10 µM; 360,000 compounds, 0.22% hits; Multiplex microsphere protease cleavage assay, flow cytometry; AID 588497; in the data active means inhibition above about 35%, passing the limit was not always enough; inconclusive means no clear call, values can overlap the other calls; further: plate controls were buffer without enzyme for full effect and enzyme alone for no effect
SARS 3CLpro inh: SARS-CoV 3CLpro protease inhibition. P0C6X7. recombinant SARS-CoV 3CLpro, quenched FRET peptide cleavage. inhibition, % at 6 µM. 290,000 compounds, 0.14% hits. AID 1706; in the data active means inhibition above about 12%
DUSP3 inh: inhibitors of human VHR1 phosphatase (DUSP3); P51452; recombinant VHR phosphatase, pNPP absorbance; inhibition, % at 13.3 µM; 290,000 compounds, 0.52% hits; AID 1654; in the data active means inhibition above about 50%
Target sequence (P51452 whole entry, looked up): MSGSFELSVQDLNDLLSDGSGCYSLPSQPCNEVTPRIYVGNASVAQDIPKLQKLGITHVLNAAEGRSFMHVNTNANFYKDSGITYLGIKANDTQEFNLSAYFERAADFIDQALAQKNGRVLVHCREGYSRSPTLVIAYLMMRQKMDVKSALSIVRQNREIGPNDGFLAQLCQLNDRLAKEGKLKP
Autofluor counter: flagged as autofluorescent in microsphere protease counterscreen; compound autofluorescence counterscreen, microsphere flow cytometry; hits give high values; fluorescence intensity (test concentration not listed); 360,000 compounds, 3.1% hits; AID 624483; in the data active means fluorescence intensity above about 16000; inconclusive means no clear call, values can overlap the other calls
Anthrax LF inh2: blocks Bacillus anthracis lethal factor protease; P15917; multiplex microsphere protease cleavage assay, LF; inhibition, % at 10 µM; 360,000 compounds, 0.12% hits; AID 588501; further: plate controls were buffer without enzyme for full effect and enzyme alone for no effect
BoNTA LC inh 1: inhibitors of Botulinum neurotoxin A light chain protease; shares compounds with BoNT-F LC inh; multiplex microsphere protease assay, flow cytometry; inhibition, % at 10 µM; 720 compounds, 3% hits; in the data active means inhibition above about 32%
BoNTF LC inh 1: BoNT/F light chain protease inhibition | shares compounds with BoNT-F LC inh | multiplex microsphere protease cleavage assay, flow cytometry | inhibition, % at 10 µM | 720 tested, under 10 active; call rule not given here
Anthrax LF CP1: Bacillus anthracis lethal factor protease inhibition; shares compounds with BoNT-F LC inh; multiplex microsphere protease cleavage assay, LF; inhibition, % at 10 µM; 720 tested, under 10 active; AID 602142; call rule not given here
Starred values were filed as active, the others as inactive; ? = inconclusive; . = not tested or not shown. Unless noted, no stated cut-off is given here; in the data, active means inhibition above about 30%; inconclusive means no clear call, values can overlap the other calls; inactive means below that.

SMILES | BoNT A protease | BoNT-F LC inh | SARS 3CLpro inh | DUSP3 inh | Autofluor counter | Anthrax LF inh2 | BoNTA LC inh 1 | BoNTF LC inh 1 | Anthrax LF CP1
COc1cccc(NC(=O)c2oc3ccccc3c2NC(=O)C(C)(C)C)c1 | 44.2* | 52.9* | 2.3 | 9.1 | 6579 | -13.9 | -1.2 | -3.0 | -0.5
O=C(C[n+]1cccc2ccccc21)c1ccc(Br)cc1 | 6.9 | ? | 2.2 | 5.2 | 8510 | 16.1 | . | . | .
CS(=O)(=O)Nc1ccc(-c2cnc3cccnn23)cc1 | -0.2 | -7.3 | . | . | 3958 | -3.9 | . | . | .
CCOC(=O)C1=C(C)Nc2ccccc2N=C1NC(=O)Cc1ccc(Br)cc1 | -0.2 | -2.8 | 1.8 | 17.0 | 1983 | 1.4 | . | . | .
Cc1ccc(NS(=O)(=O)c2ccc(Cl)c(C(=O)Nc3cccc(C(=O)O)c3)c2)cc1 | -2.8 | ? | 1.3 | 1.0 | 4199 | -3.7 | -0.9 | -3.2 | -2.5
O=C(NCC(=O)N1CCCC1)c1ccc(Cl)cc1 | 0.1 | 13.1 | -0.9 | 12.6 | 2980 | 31.3* | 0.4 | -2.9 | -0.5
COc1ccc(CC(=O)NCc2ccc3c(c2)cc(C)n3C)cc1OC | 50.8* | -25.3 | 2.5 | 1.7 | 2746 | 10.2 | 1.6 | -8.0 | -3.8
CCn1c(COc2cccc(C)c2)nnc1SCC(=O)CC(=O)Nc1ccccc1OC | 0.0 | -6.4 | 7.0 | 33.4 | ? | ? | . | . | .
CCN(CC)C(=O)c1ccc(S(=O)(=O)c2ccccc2)cc1 | 1.2 | 43.1* | 4.1 | -17.1 | 3400 | -1.3 | -0.7 | -2.7 | 0.4
CCCOC1CCCN(Cc2nc(-c3cnccn3)no2)C1 (configuration not stated) | 4.3 | 34.9* | 2.0 | 4.8 | 4198 | -3.6 | 0.4 | -2.3 | 1.0
Cc1ccc(NC(=O)CSc2nsc(SCC(=O)Nc3ccc(C)cc3C)c2C#N)c(C)c1 | -0.6 | -1.6 | -2.5 | 18.1 | 2857 | -2.6 | . | . | .
C=CCn1cnc2c(oc3ccccc32)c1=O | 3.2 | 7.0 | -2.5 | 10.4 | 3046 | 35.1* | -2.5 | -3.4 | -2.6
Cc1ccc(S(=O)(=O)N(C)C[C@@H]2OCc3cnnn3CCCC(=O)N([C@@H](C)CO)C[C@H]2C)cc1 | -0.3 | -3.0 | . | . | 2937 | -2.6 | . | . | .
COc1ccc(-c2cc(C(=O)Nc3ccc(F)cc3F)no2)cc1 | -0.5 | -1.6 | -5.2 | 54.7* | 3706 | 32.3* | 0.6 | -4.2 | 0.5
CCOC(=O)C(O)(c1ccc(N(CC)S(=O)(=O)c2ccc(C)cc2)cc1)C(F)(F)F (configuration not stated) | 7.8 | 70.2* | 4.8 | 13.3 | 6229 | -1.4 | 2.0 | -2.7 | -2.8
CCOC(=O)CCCCC(=O)c1[nH]c(=O)[nH]c1Cn1cnc2ccccc21 | 4.8 | 34.3 | -2.8 | -4.0 | 5662 | -6.2 | -0.1 | -9.9 | -2.8
COc1ccc(S(=O)(=O)N(C)C)cc1NC(=O)CCNC(=O)c1ccco1 | 0.5 | 41.1* | 1.5 | 30.5 | 3795 | 6.0 | 0.1 | -3.0 | 1.6
C=CCOc1c(Br)cc(CNCCCN2CCOCC2)cc1OC | -0.1 | -3.0 | 5.2 | 43.0 | 2985 | 45.4* | -0.1 | -5.9 | -0.6
O=c1oc2ccccc2c(N2CCC(c3ccccc3)CC2)c1[N+](=O)[O-] | -0.1 | -7.5 | 0.4 | -24.0 | 2169 | -2.5 | . | . | .
S=c1nc(Cc2ccccc2)[nH]c2ccccc12 | -11.5 | 51.2* | -1.7 | 34.4 | 15764 | -8.3 | -1.0 | -5.4 | -1.2
COc1ccc2nc(SCC(=O)NC(C)c3ccccc3)[nH]c2c1 (configuration not stated) | -1.7 | -11.5 | . | . | 5798 | 1.0 | . | . | .
Cc1c(NC(=O)c2cccc(NC(=O)Cc3ccc(F)cc3)c2)c(=O)n(-c2ccccc2)n1C | -2.2 | 2.2 | . | . | ? | 43.7* | -2.2 | -10.3 | -2.9
Cc1onc(-c2ccccc2)c1C(=O)N1CCCN2C(=O)c3ccccc3C21 (configuration not stated) | -0.5 | 1.0 | 1.6 | 13.1 | 5529 | -3.0 | 1.0 | -0.7 | 1.8
COc1ccc(-c2cnc3c(c2)C(=O)N([C@H](C)CO)C[C@@H](C)[C@@H](CN(C)C(=O)NC2CCCC2)O3)cc1 | -0.1 | -1.6 | . | . | 3478 | -1.5 | . | . | .
c1nc(SSc2ncnc3nc[nH]c23)c2[nH]cnc2n1 | 1.2 | 17.8 | . | . | 4463 | -3.2 | . | . | .
SMILES | BoNT A protease | BoNT-F LC inh | SARS 3CLpro inh | DUSP3 inh | Autofluor counter | Anthrax LF inh2 | BoNTA LC inh 1 | BoNTF LC inh 1 | Anthrax LF CP1
Nc1c(C(=O)Nc2nc3ccccc3s2)sc2nc(-c3cccs3)ccc12 | 50.3* | 29.9 | 0.7 | 20.9 | 3925 | 27.9 | 26.8 | 9.1 | 16.1
CC(=O)Nc1cc(-c2ccc(Cl)cc2)[nH]n1 | -0.7 | -3.0 | 4.4 | -9.2 | 4362 | 5.7 | . | . | .
Cc1ccc(-c2nc(NCc3ccco3)c3ccccc3n2)cc1 | -0.2 | -2.2 | -1.1 | 5.4 | 2547 | -2.2 | . | . | .
COCC(=O)NCc1ccc2c(c1)cc(C)n2C | 4.6 | -5.0 | -4.7 | -11.3 | 1948 | 0.6 | 2.7 | -5.0 | -0.9
Cc1cc2cc(CNC(=O)COc3ccccc3)ccc2n1C | 69.2* | -71.8 | 2.3 | 21.3 | 2787 | -25.6 | 6.2 | -15.2 | 1.7
Cc1nc2c(C)cccc2c2c1CCN2c1ccccc1F | ? | ? | 1.1 | -15.6 | 3906 | 34.9* | 0.1 | -5.0 | -0.2
Cc1n[nH]c(C)c1CCNC(=O)C1CCC(=O)N(CCc2cccc(F)c2)C1 (configuration not stated) | 13.1 | 34.8* | 0.5 | -5.6 | ? | -0.7 | 0.0 | -3.9 | -0.6
Cc1ccc(-c2cnc(NC(=O)CCC(=O)N3CCCCC3)n2C)cc1 | 0.2 | -4.2 | -1.7 | 7.3 | 4122 | -4.7 | . | . | .
Cc1ccc(NC(=O)c2ncn(CCCNCC3CCCO3)n2)cc1C (configuration not stated) | -0.2 | -9.5 | . | . | 2986 | -7.3 | . | . | .
Cc1cc(C)n2nc(SCC(=O)Nc3ccccc3)nc2n1 | -1.5 | -3.7 | 3.7 | 6.0 | 4384 | -2.5 | . | . | .
COC1=Nc2ccccc2/C=C\c2ccccc21 | -0.7 | -6.8 | . | . | 3647 | -6.5 | . | . | .
O=C(O)c1ccc(NS(=O)(=O)c2ccc(Cl)c(C(=O)Nc3ccccc3)c2)cc1 | -0.5 | ? | 4.8 | -15.7 | 3179 | 14.7 | 0.4 | 0.2 | 1.3
CCOCCSc1nc2c(c(-c3cccs3)c1C#N)CC/C2=C/c1cccs1 | 76.6* | 24.9 | 7.9 | -5.4 | 2450 | 35.1* | 37.3* | 3.3 | 23.2
CCOC(=O)CCCCC(=O)c1[nH]c(=O)[nH]c1CSCCO | 8.0 | 64.5* | 4.0 | 11.3 | 5536 | 2.8 | 0.9 | -3.2 | -5.3
O=C(C1=C(O)C(=O)N(CCN2CCOCC2)C1c1cccc(O)c1)c1cc2ccccc2o1 (configuration not stated) | 2.8 | 12.2 | 6.4 | -3.8 | 4754 | -7.1 | . | . | .
COCCCNc1oc(-c2cccs2)nc1S(=O)(=O)c1ccc(C)cc1 | 1.6 | 39.0* | 1.4 | 13.4 | 4265 | 0.1 | -1.5 | -4.1 | 0.2
O=C(CCSc1ccccn1)Nc1ccc(Br)cc1 | 4.4 | 47.2* | -2.1 | -4.8 | 2146 | 0.3 | -0.6 | -7.4 | -0.3
